# An excerpt weighted towards active compounds, which were near 9% of everything screened.
# KinaseGlo FLuc: Counterscreen for Luciferase (Kinase-Glo TM) Inhibition; Luciferin 4-monooxygenase (Photuris pensylvanica), Q27757; Kinase-Glo luciferase, ATP luminescence, 8 min; 200,000 tested, 0.28% active; Potency, µM (doses to about 38.3 µM), for inactives: top-dose activity change, negative = inhibition, most hits filed as inhibitors; active = well fitted curve in the direction sought with a large enough effect; inconclusive = small, poorly fitted or top-dose-only effect, or another doubt; inactive = no such curve, though single readings can be large; an effect the other way counts as inactive or inconclusive; also: nearly all actives have a fitted effect of over 60% in size
#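 Compounds were added to a substrate mix at pH 7.2 (50 mM imidazole, 10 uM ATP, within the enzyme's linear range), followed by Kinase-Glo detection reagent; luminescence was measured after 8 minutes at ambient temperature.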
# Lamin A splicing: qHTS Assay for Modulators of Lamin A Splicing; HeLa LMNA splicing GFP/RFP minigene ratio, 48 h; Potency, µM (highest dose often 46.1 µM), inactives show at the highest dose ratio change, negative = inhibition, actives largely listed as inhibitors; 200,000 tested, 0.01% active; active = well fitted inhibition curve with a large enough effect in the signal ratio, with a control signal flat, not every such curve was filed as active; inconclusive = small, poorly fitted or top-dose-only effect, or effect the other way, or a change in a side signal; the % refers to the signal ratio
#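 S3 HeLa stable clones carrying a lamin A-EGFP splicing minigene plus DsRed2 were seeded at 600 cells/well in Opti-MEM with 2% FBS, pin-dosed and incubated 48 h at 37°C. Acumen cytometry (488 nm) gave the GFP/RFP total-intensity ratio.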
# ALDH1A1 block: qHTS Assay for Inhibitors of Aldehyde Dehydrogenase 1 (ALDH1A1). Potency, µM (top dose mostly 75.3 µM), inactives show at the top dose activity, negative = inhibition, hits mostly inhibitors. Aldehyde dehydrogenase 1A1 (Homo sapiens), P00352. Purified ALDH1A1, NADH fluorescence, propionaldehyde substrate. 220,000 tested, 7.3% active;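 also: plate controls were no enzyme wells and a reference inhibitor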
# Target sequence (P00352 whole entry, looked up): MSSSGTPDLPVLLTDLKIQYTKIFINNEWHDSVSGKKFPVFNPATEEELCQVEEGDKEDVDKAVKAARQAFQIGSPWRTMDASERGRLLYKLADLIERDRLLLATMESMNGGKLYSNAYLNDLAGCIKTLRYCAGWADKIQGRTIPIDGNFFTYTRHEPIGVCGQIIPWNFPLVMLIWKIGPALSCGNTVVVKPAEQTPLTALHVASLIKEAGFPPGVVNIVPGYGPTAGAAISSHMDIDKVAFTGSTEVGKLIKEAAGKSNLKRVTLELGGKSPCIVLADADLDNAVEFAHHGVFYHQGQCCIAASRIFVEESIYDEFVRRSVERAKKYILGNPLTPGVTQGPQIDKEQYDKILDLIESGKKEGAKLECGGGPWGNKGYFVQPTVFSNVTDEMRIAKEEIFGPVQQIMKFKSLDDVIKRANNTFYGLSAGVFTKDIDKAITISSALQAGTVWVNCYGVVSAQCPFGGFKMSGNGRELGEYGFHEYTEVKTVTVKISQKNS
# IMPase Li cell: qHTS Assay for Identifying the Cell-Membrane Permeable IMPase Inhibitors: Potentiation with Lithium; CHO-M1 cells, IP1 TR-FRET (IP-One), carbachol + lithium; Potency, µM (doses to about 59.4 µM), for the others: at the top dose activity, negative = IMPase inhibition, most hits filed as inhibitors; 210,000 tested, 0.35% active; AID 1457, 2008; active = well fitted curve in the direction sought with a large enough effect; inconclusive = small, poorly fitted or top-dose-only effect, or another doubt; inactive = no such curve, though single readings can be large; an effect the other way counts as inactive or inconclusive;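 also: IP1 builds up when IMPase is blocked and the TR-FRET signal falls; plate controls were basal vehicle for no effect and high inhibitor control for full effect; nearly all actives have a fitted effect of over 50% in size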
#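 CHO-M1, 2000 cells/well, 16–30 h culture; cpd + low Li+, 30 min 37C; lysis with d2-IP1/Eu-anti-IP1 Ab, 10 min RT; TR-FRET 665/620 ratio and 620 channel; AC50 via Hill.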
# HPGD inh: qHTS Assay for Inhibitors of HPGD (15-Hydroxyprostaglandin Dehydrogenase) | purified HPGD, NADH fluorescence kinetic, PGE2 substrate | 15-hydroxyprostaglandin dehydrogenase [NAD(+)] (Homo sapiens), P15428 | Potency, µM, without a hit: top-dose activity change, negative = inhibition, usual class: inhibitors | 150,000 tested, 4.3% active
# Target sequence (P15428 whole entry, looked up): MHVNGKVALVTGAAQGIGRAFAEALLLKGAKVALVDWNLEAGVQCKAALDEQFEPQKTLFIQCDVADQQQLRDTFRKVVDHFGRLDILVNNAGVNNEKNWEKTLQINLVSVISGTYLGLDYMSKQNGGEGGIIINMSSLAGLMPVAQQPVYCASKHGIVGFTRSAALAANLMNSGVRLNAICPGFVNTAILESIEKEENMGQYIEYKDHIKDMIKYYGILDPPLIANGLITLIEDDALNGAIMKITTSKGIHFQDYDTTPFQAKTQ
#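 20 nM HPGD preincubated 15 min at room temperature with compound in 50 mM Tris-HCl pH 8, 0.01% Tween 20. Started with 1 mM NAD+ and 30 uM prostaglandin E2; NADH fluorescence (360/450 nm) read 5 times over 30-s intervals, last minus first.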
# Active calls of the source: *; ? = inconclusive; · = not tested or not shown; [ ] = remark or other dose. Unless noted, calls follow the shape of the dose curve; as a rule, active = well fitted inhibition curve with a large enough effect (not every such curve was filed as active); inconclusive = small, poorly fitted or top-dose-only effect, or another doubt; inactive = no such curve, though single readings can be large or run the other way. Unless noted, % is scaled to controls: 0 for no effect and ±100 for the full control effect; potency is read from the fitted curve at half-maximal effect.
SMILES,KinaseGlo FLuc,Lamin A splicing,ALDH1A1 block,IMPase Li cell,HPGD inh
CCCCNC(=O)Cc1ccc(C)cc1,3%,-8%,2%,-1%,?
COC(=O)CCC(=O)OC1(C)C(=O)C2=CN(Cc3ccc(OC)cc3)C(c3ccc(OC)cc3)=CC2=C(Br)C1=O (centres undefined),-1%[7.66 µM],-4%[9.22 µM],3.2µM*,9%,-12%
Cc1cccc2cc(CN(CC3CCCO3)C(=S)NCc3ccco3)c(=O)[nH]c12 (centres undefined),0%,?,?,-1%,-13%
CCOc1cccc(C(=O)NC(=S)Nc2ccc3c(c2)OCCO3)c1,-6%,·,4µM*,2%,·
C[C@](N)(C(=O)O)c1ccc(-c2nn[nH]n2)cc1,4%,·,16µM*,3%,26%
C=CCSc1nnc(NC(=O)c2ccc(S(=O)(=O)NCC3CCCO3)cc2)s1 (centres undefined),5%,?,?,14%[38.3 µM],18µM*
COc1ccc(C(N)=S)c(OC)c1,-1%,11%,13µM*,4%,40µM*
Cc1ccc(NC(=S)c2nc3ccccc3[nH]2)c(C)c1,-14%,4%,?,10%,32µM*
O=C(NC(c1ccccc1)c1ccccc1)c1ccc(Br)o1,4%,-4%,0.79µM*,14%[38.3 µM],-2%
Cc1ccc2c(c1)C(c1ccc(F)cc1)N(C(=O)c1cc3ccccc3oc1=O)CC(=O)N2 (centres undefined),11%,?,?,15%,-6%
CCOc1ccccc1C(=O)Nc1nnc(C(C)C)s1,-1%,-8%,1.3µM*,12%[38.3 µM],-12%
COc1ccccc1-c1nnc(SCC(=O)Nc2c(Cl)cccc2Cl)o1,-6%,?,22µM*,18%[38.3 µM],-4%
Cn1c(=O)[nH]c(=O)c2c1nc(SCC(O)CO)n2Cc1ccccc1Cl (centres undefined),-5%,-3%,14µM*,10%[38.3 µM],-22%
Cc1cc(C(=O)CCl)c(C)n1Cc1ccco1,-1%,·,0.1µM*,6%,·
O=C(O)/C(=C\c1ccc(Cl)c([N+](=O)[O-])c1)c1ccc(S(=O)(=O)N2CCCCC2)s1,5%,-10%[46 µM],0.5µM*,20%,·
Fc1ccc(Nc2ncncc2-c2ccoc2)cc1,·,?,?,2%,·
CC(=O)COc1cc(C)cc2oc(=O)cc(-c3ccccc3)c12,-1%,7%[46 µM],2.2µM*,7%,·
COCCn1c(C)cc(O)c(C(c2ccccc2)N2CCN(c3ccccc3)CC2)c1=O (centres undefined),·,-2%[46 µM],·,·,·
O=C(Nc1ccc(F)cc1)c1nc[nH]c1C(=O)Nc1ccccc1[N+](=O)[O-],2%,?,-2%,1%,-30%
Cc1ccc(Oc2ccc(-c3nc(N)nc(N)n3)cc2)cc1C,3%,9%,-5%,26%[38.3 µM],?
O=C(c1cccc(F)c1)N1CCC(N2CCOCC2)CC1,19%,2%,14µM*,17%[38.3 µM],-8%
Cn1c(CNC(=O)c2ccccc2F)nnc1SCc1nc2ccccc2c(=O)[nH]1,2%,·,?,5%,·
CC(C)CCN1CCC(N)=NC1=O,-2%,·,0%,-2%,·
N#CC(c1ccc(O)cc1)N1CCOCC1 (centres undefined),-4%,0%,7.9µM*,5%,-6%
N#Cc1cccc(-c2ccc3ncnc(N4CCNCC4)c3c2)c1,·,0%,-2%,10%,·
SMILES,KinaseGlo FLuc,Lamin A splicing,ALDH1A1 block,IMPase Li cell,HPGD inh
CC(=O)N1CC(=O)N=C1SCC(=O)Nc1nc(C)c(-c2ccccc2)s1,1%,·,4%,10%,·
CN(C)CCNC(=O)c1cc2sc3ccccc3c2s1,0%,?,?,-4%,·
Cc1csc(SCC(=O)NCCc2ccc(Cl)cc2Cl)n1,1%,-2%,1%,-10%,28µM*
O=S(=O)(c1cccs1)N1CCCc2cccc(O)c21,-5%,5%,?,38%[38.3 µM],13µM*
CN1C(=O)C(Cc2c[nH]c3ccccc23)NC1=S (centres undefined),-1%,·,6%,-3%,-19%
O=[N+]([O-])c1ccc(N2CCN(S(=O)(=O)c3ccc4ccccc4c3)CC2)cc1NCC1CCCO1 (centres undefined),5%,-2%,1%,0%,-20%
CC(C)(C)c1ccc(C(=O)N2CCN(Cc3cc(=O)n4nc(-c5ccccc5F)sc4n3)CC2)cc1,·,-5%[46 µM],·,·,·
Cc1ccccc1Nc1nc(N)nc(-c2oc3ccccc3c2C)n1,·,·,2%,·,·
CCCCn1c(Cc2ccccc2)n[nH]c1=S,9%,-12%,14µM*,34%,?
CC1CCN(C(=O)CSc2n[nH]c(-c3ccc(F)cc3)n2)CC1,·,-1%[46 µM],·,·,·
COc1cc(C(=O)NC(C)c2cnn(-c3ccccc3C)c2C)cc(OC)c1OC (centres undefined),-1%,·,2%,9%,·
CCOc1ccc(NC(=O)c2cc(S(=O)(=O)N3CCN(c4ccccc4F)CC3)ccc2F)cc1,·,5%[46 µM],·,·,·
O=C1CC2C(=O)NCCN2C(=NC(=O)c2ccc(Cl)cc2)N1 (centres undefined),4%,-1%[46 µM],2%,11%,·
C=CCn1c(SCCN2CCOCC2)nc2c1c(=O)[nH]c(=O)n2C,1%,-19%,-6%,-2%,-19%
Cc1ccc(C(=O)c2sc3nsc(C)c3c2N)cc1,-4%,13%,14µM*,73%[38.3 µM],-27%
CCN(CC)S(=O)(=O)c1ccc(N2CCCC2)c(NC(=O)c2ccc(OC)cc2OC)c1,-1%,·,?,22%,·
COc1cccc2c(=O)n(CC(=O)N3CCCc4ccccc43)ccc12,2%,6%,10µM*,-8%[38.3 µM],-10%
O=[N+]([O-])c1ccc(NCCCNS(=O)(=O)c2ccc(Cl)cc2)c(Cl)c1,0%,16%,1%,20%[38.3 µM],-14%
O=C(/C=C/Nc1ccccc1Br)c1ccccn1,13µM*,?,-12%,-4%[38.3 µM],-22%
O=C(Cn1c(=O)c2cccn2c2ccc(F)cc21)N1CCN(c2ccccc2)CC1,·,5%[46 µM],·,·,·
CS(=O)(=O)N1CCN(c2ccccc2NC(=O)CSc2nnc(-c3ccco3)o2)CC1,2%,-10%,13µM*,-1%,-10%
CCNC(=O)NC(=O)C(C)Sc1ncc(C(F)(F)F)cc1Cl (centres undefined),6%,·,9%,4%,·
COc1cccc(OC)c1C(=O)NC(=S)Nc1ccc2c(c1)OCCO2,0%,·,-2%,1%,·
COc1cccc(C2(O)CCN(C(=O)C3CC3)CC2)c1,1%,15%,22µM*,-6%[38.3 µM],-12%
Cc1ccc(S(N)(=O)=O)cc1NC(=O)/C=C/c1ccc2c(c1)OCO2,0%,·,-7%,2%,·
